According to PubChem BioAssay:

Assay: basal RPMI8226 viability, no added stimulus, profiling panel, cell-based, calcein-AM fluorescence, 48 h, PK04 Diversity Set (AID 1166);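 also: cells grown under basal conditions without added stimulus; test concentration not given here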
Settings: RPMI8226 myeloma viability, higher = more signal

Row | Structure (SMILES) | z-score
1 | CCOC(=O)C[C@H]1[C@H](OC(=O)Cc2ccc3c(c2)OCO3)[C@@H](NC(=O)c2ccc3ccccc3n2)c2cc(OCCCO)ccc2N1C(=O)c1ccccc1 | -1.09
2 | COc1ccc([Si](C)(C)[C@@H]2[C@@H](CC(=O)N(CCO)Cc3ccccc3)O[C@]3(C(=O)N(Cc4cccc(N5CCCCC5=O)c4)c4ccccc43)[C@H]2C)cc1 | -3.89
3 | C=C[C@@H](OC)[C@H](OC(=O)Nc1ccc(OC)cc1)c1ccc(O)c(F)c1 | -2.47
4 | CCCCCC1=C2CNC(C)(C(=O)OC)C=C2C(C)C1=O (stereo not given) | -0.467
5 | O=C1NC(=O)C2C1C=CC(C(O)c1ccco1)N2Nc1ccc(Cl)cc1Cl (stereo not given) | -0.941
6 | CCC#CCN(Cc1ccccc1Br)[C@H](/C=C/C1CC1)[C@@H](O)Cc1ccccc1 | -3.31
7 | COc1ccc([Si](C)(C)[C@@H]2[C@@H](CC(=O)N3Cc4ccccc4C[C@H]3CO)O[C@]3(C(=O)N(Cc4ccc(N5C(=O)c6cccc7cccc5c67)cc4)c4ccccc43)[C@H]2C)cc1 | -0.705
8 | [N-]=[N+]=Nc1ccccc1C[C@@]1(C(=O)NCCN2CCOCC2)N=C(c2ccc(OCCCO)cc2)O[C@@H]1c1ccccc1N=[N+]=[N-] | -3.31
9 | CC1=C2[C@@H](CCc3ccccc3)OB(O)C[C@@H]2[C@@H]2C(=O)N(Cc3ccccc3)C(=O)[C@@H]2C1 | -2.4
10 | CC1CC/C=C\[C@H]2OC34C=CCN(Cc5ccccc5)C(=O)[C@H]3N(C(CO)C(C)C)C(=O)[C@@H]4C2C(=O)O1 (stereo not given in full) | 0.847
11 | COc1cccc(C)c1NC(=O)O[C@H]1[C@H](OC(=O)Nc2ccc3c(c2)OCO3)[C@@H](OC(=O)Nc2ccc3c(c2)OCO3)[C@@H](OC)O[C@@H]1CO | -0.815
12 | Cc1ccccc1C(O)C1C=CC2C(=O)NC(=O)C2N1Nc1ccccn1 (stereo not given) | -0.729
13 | CCCCC(=C=CC[C@H](O)c1ccc(OCCO)cc1)CCO | 0.0135
14 | CC(c1ccccc1)C(O)C1C=CC2C(=O)N(C)C(=O)C2N1Nc1ccccc1 (stereo not given) | -0.435
15 | C=CCC(OC(C)=O)[C@@H]1[C@@H](N(Cc2ccc(-c3cccc(C(F)(F)F)c3)o2)C(=O)Cc2ccc(OC)cc2)c2cc(OCCCO)ccc2N1C(=O)c1ccc(-c2ccccc2)cc1 (stereo not given in full) | -1.93
16 | Cc1ccc(S[C@]2(C(=O)NC(C)C)CC(=O)N(Cc3cc(C(F)(F)F)cc(C(F)(F)F)c3)[C@@H]2c2ccc(CO)cc2)cc1 | 0.392
17 | CCOC(=O)C[C@H]1[C@H](OC(=O)c2cc3ccccc3oc2=O)[C@@H](NC(=O)CC(C)C)c2cc(OCCCO)ccc2N1C(=O)c1ccc2ccccc2n1 | 0.156
18 | COc1ccc(CCNC(=O)[C@@]2(c3ccc([N+](=O)[O-])cc3)CC(=O)N(C3CCCCC3)[C@@H]2c2ccc(CO)cc2)cc1 | 0.841
19 | C[C@@H]1NC(=O)[C@@H](Cc2ccccc2)NC(=O)[C@@]23C(=O)N[C@@H](Cc4ccccc4)C2[C@H](C)[C@@]2(C)O[C@H]2C3/C=C/C/C=C\CNC1=O (stereo not given in full) | -0.377
20 | CCC1=C2CN(Cc3ccccc3)[C@@H](C(=O)Cc3ccccc3)C2C=CCC1 (stereo not given in full) | -0.96
21 | N#Cc1ccc(NN2C(C(O)c3ccc(Br)cc3)C=CC3C(=O)N(c4ccccc4)C(=O)C32)cc1 (stereo not given) | 0.201
22 | OCCCC1=CC(c2ccc(CN3CCCC3)cc2)N(Cc2cc3c(cc2Br)OCO3)CC1 (stereo not given) | 0.866
23 | O=C(O)[C@@H]1C[C@@H]2C(=O)N3CCC[C@H]3C(=O)N2[C@@H]1c1ccc(O)cc1 | 0.0242
24 | CC(C)[Si]1(C(C)C)OCc2cc(-c3ccc(-c4ccc(Cl)c(Cl)c4)o3)nc(-c3ccccc3)c21 | -1.8
25 | COc1ccc([Si](C)(C)[C@@H]2[C@@H](CCO)O[C@]3(C(=O)N(Cc4ccccc4)c4ccc(N5C(=O)c6cccc7cccc5c67)cc43)[C@H]2C)cc1 | -2.73
26 | C=C[C@H](C)[C@H](OC(=O)Nc1ccc(SC)cc1)c1ccc(OCCO)cc1 | -2.41
27 | CCOC(=O)C[C@H]1[C@H](OC(=O)c2cc3ccccc3oc2=O)[C@@H](NC(=O)c2ccc3ccccc3n2)c2cc(OCCCO)ccc2N1C(=O)Cc1ccc(OC)cc1 | -0.946
28 | O=C(NCCN1CCOCC1)[C@@H]1c2ccccc2C(=O)N(Cc2ccccc2Cl)[C@H]1c1ccc(CO)cc1 | 0.125
29 | COC(=O)[C@@]1(Cc2ccc(F)cc2)[C@H]2c3cc(C(=O)N4CCCC4)n(Cc4ccc(C)c(F)c4F)c3C[C@H]2CN1C(=O)c1ccccc1 | -3.35
30 | CCCCC(CC)C(O)C1C=CC2C(=O)N(c3ccccc3)C(=O)C2N1Nc1ccccc1F (stereo not given) | 0.203
